Our source for the log2 fold change values is the supplement of paper PMC12819154, “High-throughput peptide-centric local stability assay extends protein–ligand identification to membrane proteins, tissues and bacteria” (Nature Structural & Molecular Biology, 2025).

Sequence of UniProt P07437 (P07437 whole entry): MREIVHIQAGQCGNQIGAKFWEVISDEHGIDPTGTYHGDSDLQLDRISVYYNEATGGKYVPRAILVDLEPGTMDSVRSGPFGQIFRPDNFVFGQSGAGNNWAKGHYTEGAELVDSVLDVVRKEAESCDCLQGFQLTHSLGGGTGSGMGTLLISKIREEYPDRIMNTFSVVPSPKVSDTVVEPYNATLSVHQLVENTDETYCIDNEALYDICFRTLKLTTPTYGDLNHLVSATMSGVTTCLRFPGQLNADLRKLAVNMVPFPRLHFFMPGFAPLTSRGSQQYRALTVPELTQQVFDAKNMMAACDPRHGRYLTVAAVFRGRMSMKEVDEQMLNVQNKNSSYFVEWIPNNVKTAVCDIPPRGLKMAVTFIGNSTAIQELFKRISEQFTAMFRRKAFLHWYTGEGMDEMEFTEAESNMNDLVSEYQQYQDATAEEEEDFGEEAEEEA
Sequence of UniProt Q02040 (Q02040 whole entry): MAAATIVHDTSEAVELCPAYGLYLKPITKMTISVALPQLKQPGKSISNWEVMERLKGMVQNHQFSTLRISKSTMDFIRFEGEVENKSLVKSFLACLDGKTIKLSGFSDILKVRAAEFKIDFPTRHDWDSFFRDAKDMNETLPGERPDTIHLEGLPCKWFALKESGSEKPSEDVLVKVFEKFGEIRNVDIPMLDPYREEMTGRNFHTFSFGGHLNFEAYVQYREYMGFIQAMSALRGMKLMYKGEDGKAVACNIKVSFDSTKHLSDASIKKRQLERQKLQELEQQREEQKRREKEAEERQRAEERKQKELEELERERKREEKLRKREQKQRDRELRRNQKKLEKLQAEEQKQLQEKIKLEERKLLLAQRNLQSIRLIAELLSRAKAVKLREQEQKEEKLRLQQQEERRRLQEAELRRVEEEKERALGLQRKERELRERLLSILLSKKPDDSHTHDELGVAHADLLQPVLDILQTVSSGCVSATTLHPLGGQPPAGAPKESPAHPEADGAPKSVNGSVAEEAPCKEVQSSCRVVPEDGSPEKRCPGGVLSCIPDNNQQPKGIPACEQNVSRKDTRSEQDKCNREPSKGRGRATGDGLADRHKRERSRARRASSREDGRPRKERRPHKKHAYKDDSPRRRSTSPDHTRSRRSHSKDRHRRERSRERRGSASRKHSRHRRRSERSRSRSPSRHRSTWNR
Sequence of UniProt O00506 (O00506 whole entry, looked up): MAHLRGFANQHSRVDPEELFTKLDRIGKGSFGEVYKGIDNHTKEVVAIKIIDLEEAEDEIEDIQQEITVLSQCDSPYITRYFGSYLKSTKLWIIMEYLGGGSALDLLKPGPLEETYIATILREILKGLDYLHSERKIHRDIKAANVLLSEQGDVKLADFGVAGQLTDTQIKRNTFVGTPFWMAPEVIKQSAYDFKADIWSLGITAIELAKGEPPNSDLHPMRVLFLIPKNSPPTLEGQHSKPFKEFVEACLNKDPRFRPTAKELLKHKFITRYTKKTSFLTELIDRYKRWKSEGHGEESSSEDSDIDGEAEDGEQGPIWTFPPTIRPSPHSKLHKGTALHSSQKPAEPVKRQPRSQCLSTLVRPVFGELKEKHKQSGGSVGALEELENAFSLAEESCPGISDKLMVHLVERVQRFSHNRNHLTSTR
Sequence of UniProt P63010 (P63010 whole entry): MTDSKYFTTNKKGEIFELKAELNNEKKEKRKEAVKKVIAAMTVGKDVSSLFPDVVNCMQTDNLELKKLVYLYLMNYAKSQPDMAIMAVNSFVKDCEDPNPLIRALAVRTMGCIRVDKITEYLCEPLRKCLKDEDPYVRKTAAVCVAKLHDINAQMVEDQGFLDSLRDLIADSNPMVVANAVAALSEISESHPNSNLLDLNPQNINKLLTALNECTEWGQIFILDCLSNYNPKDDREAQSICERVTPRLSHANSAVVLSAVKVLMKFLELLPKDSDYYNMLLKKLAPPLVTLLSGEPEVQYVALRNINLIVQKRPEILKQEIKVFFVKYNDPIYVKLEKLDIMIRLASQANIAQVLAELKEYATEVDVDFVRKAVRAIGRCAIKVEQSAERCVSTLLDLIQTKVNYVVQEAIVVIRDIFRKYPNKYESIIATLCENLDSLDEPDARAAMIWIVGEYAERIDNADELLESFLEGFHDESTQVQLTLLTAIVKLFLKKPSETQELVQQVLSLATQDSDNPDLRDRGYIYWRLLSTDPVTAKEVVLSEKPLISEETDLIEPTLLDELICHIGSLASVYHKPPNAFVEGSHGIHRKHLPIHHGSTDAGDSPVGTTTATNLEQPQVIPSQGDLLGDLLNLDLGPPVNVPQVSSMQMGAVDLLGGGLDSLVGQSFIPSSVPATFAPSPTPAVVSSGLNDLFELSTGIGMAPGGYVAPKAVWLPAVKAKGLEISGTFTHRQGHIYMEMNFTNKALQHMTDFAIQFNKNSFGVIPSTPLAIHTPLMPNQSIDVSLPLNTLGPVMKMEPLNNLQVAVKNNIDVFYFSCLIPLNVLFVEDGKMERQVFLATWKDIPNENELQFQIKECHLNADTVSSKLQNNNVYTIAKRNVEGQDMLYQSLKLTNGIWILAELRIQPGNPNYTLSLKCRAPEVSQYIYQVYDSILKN
Sequence of UniProt P49918 (P49918 whole entry): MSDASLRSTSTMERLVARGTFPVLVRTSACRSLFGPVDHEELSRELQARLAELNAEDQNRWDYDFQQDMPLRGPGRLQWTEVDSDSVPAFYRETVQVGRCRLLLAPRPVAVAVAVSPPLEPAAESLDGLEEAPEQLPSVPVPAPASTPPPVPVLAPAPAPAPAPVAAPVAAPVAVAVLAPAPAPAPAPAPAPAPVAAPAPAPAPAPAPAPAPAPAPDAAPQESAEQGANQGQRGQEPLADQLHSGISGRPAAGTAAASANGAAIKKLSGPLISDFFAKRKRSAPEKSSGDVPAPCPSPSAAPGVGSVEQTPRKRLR
Sequence of UniProt Q16512 (Q16512 whole entry, looked up): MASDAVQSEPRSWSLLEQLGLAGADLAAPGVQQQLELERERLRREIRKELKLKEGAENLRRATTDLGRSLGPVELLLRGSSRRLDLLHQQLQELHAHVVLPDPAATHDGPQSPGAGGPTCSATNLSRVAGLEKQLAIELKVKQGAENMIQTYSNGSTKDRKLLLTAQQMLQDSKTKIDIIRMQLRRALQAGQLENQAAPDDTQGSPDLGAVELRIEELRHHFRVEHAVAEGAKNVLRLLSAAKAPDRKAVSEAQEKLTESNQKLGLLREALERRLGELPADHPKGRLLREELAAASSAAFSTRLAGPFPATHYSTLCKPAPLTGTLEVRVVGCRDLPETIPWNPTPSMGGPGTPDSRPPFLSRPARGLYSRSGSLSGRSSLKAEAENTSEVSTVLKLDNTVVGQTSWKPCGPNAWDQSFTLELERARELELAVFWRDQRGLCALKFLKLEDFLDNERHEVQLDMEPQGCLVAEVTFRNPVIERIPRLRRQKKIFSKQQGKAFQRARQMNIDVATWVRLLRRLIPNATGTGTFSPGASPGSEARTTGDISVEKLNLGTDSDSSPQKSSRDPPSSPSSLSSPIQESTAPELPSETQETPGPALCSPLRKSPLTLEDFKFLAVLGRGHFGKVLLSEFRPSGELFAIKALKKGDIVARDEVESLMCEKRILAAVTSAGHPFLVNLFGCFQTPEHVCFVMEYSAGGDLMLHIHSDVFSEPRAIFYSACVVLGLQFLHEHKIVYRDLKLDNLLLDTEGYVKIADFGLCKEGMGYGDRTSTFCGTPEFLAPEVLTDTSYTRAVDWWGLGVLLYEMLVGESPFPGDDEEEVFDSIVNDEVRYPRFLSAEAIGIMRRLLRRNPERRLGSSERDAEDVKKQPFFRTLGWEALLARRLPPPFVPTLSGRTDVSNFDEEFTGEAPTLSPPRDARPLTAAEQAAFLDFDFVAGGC
Sequence of UniProt P02100 (P02100 whole entry): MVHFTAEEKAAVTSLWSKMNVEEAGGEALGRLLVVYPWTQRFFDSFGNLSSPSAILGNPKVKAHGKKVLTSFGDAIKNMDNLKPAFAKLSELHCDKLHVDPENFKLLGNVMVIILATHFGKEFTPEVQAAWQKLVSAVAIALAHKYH
Sequence of UniProt Q9NXH9 (Q9NXH9 whole entry): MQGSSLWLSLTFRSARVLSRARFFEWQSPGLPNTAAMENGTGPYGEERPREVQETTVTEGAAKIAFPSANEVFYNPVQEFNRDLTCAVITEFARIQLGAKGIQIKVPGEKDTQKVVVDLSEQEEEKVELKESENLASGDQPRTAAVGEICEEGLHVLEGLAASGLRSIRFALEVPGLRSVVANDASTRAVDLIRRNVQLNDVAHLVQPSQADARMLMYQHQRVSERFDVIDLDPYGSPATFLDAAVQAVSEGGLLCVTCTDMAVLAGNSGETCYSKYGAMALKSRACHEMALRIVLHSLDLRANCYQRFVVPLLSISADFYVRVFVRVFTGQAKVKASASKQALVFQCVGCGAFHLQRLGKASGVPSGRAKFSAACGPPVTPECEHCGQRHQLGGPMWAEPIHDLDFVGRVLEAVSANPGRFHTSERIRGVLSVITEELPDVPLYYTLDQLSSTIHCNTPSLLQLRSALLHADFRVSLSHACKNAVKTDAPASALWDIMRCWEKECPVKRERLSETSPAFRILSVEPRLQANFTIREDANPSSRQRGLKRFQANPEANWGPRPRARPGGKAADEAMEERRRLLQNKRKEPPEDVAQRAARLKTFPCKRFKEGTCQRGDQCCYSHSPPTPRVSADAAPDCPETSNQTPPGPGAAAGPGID
Sequence of UniProt Q96G28 (Q96G28 whole entry): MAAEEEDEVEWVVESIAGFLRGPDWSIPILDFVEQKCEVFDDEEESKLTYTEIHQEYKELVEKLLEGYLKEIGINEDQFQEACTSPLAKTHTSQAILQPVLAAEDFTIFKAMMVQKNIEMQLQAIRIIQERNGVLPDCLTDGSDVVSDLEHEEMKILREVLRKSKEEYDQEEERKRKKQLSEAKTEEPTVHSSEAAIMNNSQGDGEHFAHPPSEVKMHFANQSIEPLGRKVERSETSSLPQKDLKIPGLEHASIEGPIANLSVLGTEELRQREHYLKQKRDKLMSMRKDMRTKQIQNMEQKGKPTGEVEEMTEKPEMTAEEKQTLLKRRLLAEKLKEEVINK

Compound in this assay: CN[C@@H]1C[C@H]2O[C@@](C)([C@@H]1OC)n1c3ccccc3c3c4c(c5c6ccccc6n2c5c31)C(=O)NC4 [staurosporine]
Nature of the assay: log2 fold change of tryptic peptide abundance, ligand vs vehicle (limited proteolysis) (log2 ratio); higher = more trypsin-susceptible (destabilized). The conditions noted are these: ligand concentration: 20 uM; sample: K562 cleared lysate; digestion: 4 min, 22 C (HT-PELSA RT4min, Orbitrap Astral).
Regarding “LAMA5 (peptide sequence: TFQLDTAVDRPCAR, peptide start residue: 2918) (UniProt O15230)”, the log2 fold change turned out to be 1.14.

As to “UniProt Q6A1A2 (peptide sequence: AHPFFESVTWENLHQQTPPK, peptide start residue: 338)”, the log2 fold change is -1.74.

Turning to “UniProt P07437 (peptide sequence: IREEYPDRIMNTFSVVPSPK, peptide start residue: 155)”, the log2 fold change is -2.5.

For “FER (peptide sequence: NCLVGENNVLK, peptide start residue: 689) (UniProt P16591)”, the log2 fold change was -0.84.

With “UniProt Q13131 (peptide sequence: VGKHELTGHK, peptide start residue: 43)”, the log2 fold change is -5.

Take “CDKN1C (peptide sequence: SLFGPVDHEELSR, peptide start residue: 32) (UniProt P49918)”: the log2 fold change stood at 1.39.

Take “TBK1 (peptide sequence: VIGEDGQSVYK, peptide start residue: 144) (UniProt Q9UHD2)”: the log2 fold change was -1.75.

Consider “DCUN1D4 (peptide sequence: YAFDFAR, peptide start residue: 144) (UniProt Q92564)”, for which the log2 fold change turned out to be 1.53.

Regarding “PRDX6 (peptide sequence: NFDEILR, peptide start residue: 156) (UniProt P30041)”, the log2 fold change is 0.443.

“AKT1 (peptide sequence: HRVTMNEFEYLK, peptide start residue: 143) (UniProt P31749)”: the log2 fold change is -0.676.

Consider “UniProt Q8TBX8 (peptide sequence: HGAGAEISTVHPEQYAK, peptide start residue: 394)”, for which the log2 fold change was -1.92.

As for “USP8 (peptide sequence: SYSSPDITQAIQEEEKR, peptide start residue: 716) (UniProt P40818)”, the log2 fold change stood at 1.8.

As for “PUS1 (peptide sequence: GYAPESVLER, peptide start residue: 307) (UniProt Q9Y606)”, the log2 fold change was -0.403.

For “UniProt Q02040 (peptide sequence: STMDFIR, peptide start residue: 72)”, the log2 fold change amounted to 0.414.

For “UniProt Q16512 (peptide sequence: IADFGLCK, peptide start residue: 756)”, the log2 fold change was -2.52.

Take “RFESD (peptide sequence: EYSSVCVGREDDIK, peptide start residue: 14) (UniProt Q8TAC1)”: the log2 fold change stood at 0.768.

As to “GEMIN5 (peptide sequence: MLSTFKELFSEK, peptide start residue: 1352) (UniProt Q8TEQ6)”, the log2 fold change is -1.

For “TRMT1 (peptide sequence: RNVQLNDVAHLVQPSQADAR, peptide start residue: 195) (UniProt Q9NXH9)”, the log2 fold change turned out to be 0.782.

Regarding “THRAP3 (peptide sequence: SYSPAHNR, peptide start residue: 53) (UniProt Q9Y2W1)”, the log2 fold change came to 2.27.

As to “UniProt Q9Y2K2 (peptide sequence: IGYYEIDR, peptide start residue: 63)”, the log2 fold change is -3.15.

On to “DTNBP1 (peptide sequence: YEDTWAALHRR, peptide start residue: 55) (UniProt Q96EV8)”, for which the log2 fold change was -0.512.

“AP2B1 (peptide sequence: VIAAMTVGK, peptide start residue: 37) (UniProt P63010)”: the log2 fold change turned out to be 0.277.

For the target “UniProt O00506 (peptide sequence: LADFGVAGQLTDTQIKR, peptide start residue: 160)”, the log2 fold change is -1.08.

For “PKN3 (peptide sequence: TTNWQALLAR, peptide start residue: 820) (UniProt Q6P5Z2)”, the log2 fold change is -2.37.

As for “HBE1 (peptide sequence: MNVEEAGGEALGR, peptide start residue: 19) (UniProt P02100)”, the log2 fold change was 0.28.

In the case of “GTSE1 (peptide sequence: SIPGAAEKPK, peptide start residue: 228) (UniProt Q9NYZ3)”, the log2 fold change was determined as 0.58.

For the target “UniProt Q96G28 (peptide sequence: NIEMQLQAIR, peptide start residue: 117)”, the log2 fold change amounted to 0.282.

Take “UniProt Q9NYV4 (peptide sequence: EIVTDKQDALDFKK, peptide start residue: 791)”: the log2 fold change was -1.83.

Consider “KSR1 (peptide sequence: LSHDWLCYLAPEIVR, peptide start residue: 771) (UniProt Q8IVT5)”, for which the log2 fold change is -0.299.

With “DDX41 (peptide sequence: TDEVPAGGSR, peptide start residue: 13) (UniProt Q9UJV9)”, the log2 fold change came to 0.553.

For the target “PDS5A (peptide sequence: SHDPEEAIRHDVIVTIITAAK, peptide start residue: 369) (UniProt Q29RF7)”, the log2 fold change came to 0.622.

With “RBM34 (peptide sequence: NGAQIADGFR, peptide start residue: 263) (UniProt P42696)”, the log2 fold change turned out to be 0.437.

On to “UniProt Q9NSY1 (peptide sequence: DGVNVVEEEIKK, peptide start residue: 212)”, for which the log2 fold change was -4.3.

As to “LATS1 (peptide sequence: QQSASYIPK, peptide start residue: 1021) (UniProt O95835)”, the log2 fold change is -2.87.

Turning to “PRKAR2B (peptide sequence: CVGNYDNR, peptide start residue: 211) (UniProt P31323)”, the log2 fold change was 0.866.

Turning to “IARS (peptide sequence: AVPSWFVR, peptide start residue: 411) (UniProt P41252)”, the log2 fold change was found to be 0.326.

With “UniProt Q16513 (peptide sequence: HPFLVNLFACFQTK, peptide start residue: 717)”, the log2 fold change is -2.07.

Regarding “UniProt Q14004 (peptide sequence: EGFPITAIR, peptide start residue: 765)”, the log2 fold change is -1.01.
